High-throughput results from PubChem.
Rows were chosen to be rich in hits. Some 3% of all compounds tested hit in one or more screens of this group.
m-calpain inh: calpain II (pig) inhibition. purified calpain II, fluorogenic peptide substrate, 30 min. inhibition, % at 16 µM. actives 0.37% (n = 220,000);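 active = inhibition above about 50%, limit read from the data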
L929 necroptosis: blocks zVAD induced death of L929 cells; actives 0.38% (n = 220,000); L929 zVAD necroptosis rescue, ATP luminescence, 24 h; with zVAD 60 µM; viability rescue, % at 10 µM;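 active = activation, scaled between plate controls, above about 75%, limit read from the data; inactive = activation under that limit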
HMGR II inh: E. faecalis class II HMG-CoA reductase inhibition; actives 0.41% (n = 190,000); purified E. faecalis HMGR, NADPH absorbance 340 nm kinetic; inhibition, % at 10 µM; AID 1066;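 active = inhibition above a set limit, the median over all tested compounds plus 3 SD, cut at about 9.5% in these data; inconclusive = no clear call, values can overlap the other calls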;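 also: enzyme runs in reverse so mevalonate oxidation gives rising NADPH absorbance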
TNF death inh: blocks TNF-alpha induced death of Jurkat FADD-/- cells | Jurkat FADD-/- TNF necroptosis rescue, ATP luminescence, 24 h; 0 = TNF only, 100 = no-TNF cells | activation (protection from cell death), % at 10 µM | actives 0.068% (n = 220,000);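 active = activation, meaning protection from cell death, of at least 50% relative to plate controls; inactive = activation below 50%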;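 also: necroptosis triggered by 40 ng/mL TNF-alpha added together with compound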
ROMK mod: modulators of human ROMK potassium channel. P48048. Tet-inducible ROMK, thallium flux fluorescence; actives lie on both sides. B-score at 10 µM. actives 2% (n = 130,000);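 active = signal ratio slope over the read window, or its plate-corrected B-score, at least 3 SD from the plate mean, either direction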;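 also: B-score of the F/F0 ratio slope over 7 to 12 s after thallium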
14-3-3 Bad PPI: disrupts binding of bovine 14-3-3 zeta to phospho-Bad peptide; P63103; TR-FRET 14-3-3zeta/Dy647-pBad peptide displacement, 1 h; inhibition, % at 21.7 µM; actives 0.71% (n = 220,000); AID 781;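 active = inhibition above about 70%, limit read from the data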
Target sequence (P63103 whole entry, looked up): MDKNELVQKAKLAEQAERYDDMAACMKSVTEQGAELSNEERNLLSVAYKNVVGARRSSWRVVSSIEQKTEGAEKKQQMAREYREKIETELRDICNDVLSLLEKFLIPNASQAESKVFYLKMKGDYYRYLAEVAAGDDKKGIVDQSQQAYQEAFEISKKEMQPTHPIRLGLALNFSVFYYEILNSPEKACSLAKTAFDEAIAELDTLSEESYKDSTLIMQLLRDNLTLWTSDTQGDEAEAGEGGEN
ROMK hit retest: retested hit modulating human ROMK potassium channel; actives 54% (n = 3,000); normalized thallium flux (F/F0 slope) at 10 µM; ROMK thallium flux, fluorescence ratio; stronger effect = lower value; shares compounds with ROMK mod;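 active = Flux at 10 µM at least 3 SD below or above vehicle control mean in one or both replicates; inconclusive = no clear call, values can overlap the other calls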
Of the large screens only hits and unclear results are named; the others gave an inactive call (follow-up assays come after a bar, where shown).

Cc1ccc(C(=O)NCC(=O)OCC(=O)NC2CCS(=O)(=O)C2)cc1C (centres undefined)	none
CN1C(=S)N(c2cccnc2)C(=O)/C1=C\c1ccc(N(C)C)cc1	ROMK mod -5.5, 14-3-3 Bad PPI 79 | ROMK hit retest 0.041
COCCNC(=O)/C(C#N)=C/c1ccc(OC(=O)c2cccs2)c(OC)c1	ROMK mod -4.4 | ROMK hit retest 0.044
CC1=CC(C)(C)N(C(=O)CNC2CCCC2)c2cc(C)ccc21	ROMK mod -4 | ROMK hit retest 0.05
COc1ccc(-n2nc(C(=O)Nc3nc4ccc(OC)cc4s3)c3ccccc3c2=O)c(OC)c1	none (no result: ROMK mod)
CCc1ccc2[nH]c(=O)c(CN(CC3CCCO3)C(=S)NCc3ccco3)cc2c1 (centres undefined)	none (no result: HMGR II inh)
Cc1ccc(C2C(C(=O)c3cccs3)=C(O)C(=O)N2c2nnc(C)s2)cc1 (centres undefined)	none | ROMK hit retest 0.052
COCCCNC(=O)/C(C#N)=C/c1ccc(F)cc1	ROMK mod -3.9 | ROMK hit retest 0.052
Cc1ccccc1OCC(=O)OCC(=O)NCC1CCCO1 (centres undefined)	none
COc1cc(/C=C(/C#N)C(=O)Nc2ccccc2)ccc1OCc1ccc(C(=O)O)cc1	ROMK mod -2.5 | ROMK hit retest 0.053
COCCCNC(=O)CC1C(=O)N(Cc2ccccc2)C(C)c2nc3ccccc3n21 (centres undefined)	ROMK mod -4.4 | ROMK hit retest inactive
Cc1cccc(COCC(Cc2ccccc2)N2CCN(C(=O)c3ccc(Cl)c(Cl)c3)CCC2=O)c1 (centres undefined)	ROMK mod -2.6 | ROMK hit retest 0.06
CCOC(=O)N1CCN(C(=O)COc2cccc3c2CCN(Cc2cccc(C)c2)C3=O)CC1	none (no result: ROMK mod) | ROMK hit retest 0.064
CCCCCCCn1c2c(c(=N)c3ccccc31)CCC2	none
CCCCNC(=O)/C(C#N)=C/c1ccc(F)cc1F	ROMK mod -7.8 | ROMK hit retest 0.046
COc1cc2c(C(=O)N3CCN(c4ccccc4F)CC3)cn(C)c(=O)c2cc1OC	none
N#CC(C#N)=C1C=CC=CN1/C(=C\c1ccco1)C(=O)c1ccccc1	ROMK mod -6 | ROMK hit retest 0.036
Cc1cc(=O)oc2c(C(=O)/C=C\c3cccs3)c(O)ccc12	ROMK mod -5.7 | ROMK hit retest 0.05
COC(=O)c1cc(NC(=O)c2ccccc2)c(=O)oc1C/C=N\OCc1ccc(Cl)cc1Cl	ROMK mod -2.8 | ROMK hit retest 0.065
Cc1ccc(-n2cnc3cc(NCc4cccs4)ccc32)cc1	none
COc1ccc(C2NCCc3c2[nH]c2ccccc32)cc1COc1ccc(F)cc1 (centres undefined)	none
O=CNc1ccc(S(=O)(=O)NCc2ccccc2)cc1	none
CCOC(=O)Nc1ccc(S(=O)(=O)Nc2nc(C)cc(C)n2)cc1	ROMK mod 2.4 | ROMK hit retest inactive
C/C(CC(=O)NCc1ccco1)=N\NC(=O)Cc1ccccc1	none (no result: ROMK mod)
C/C(=N/OCO/N=C(/C)c1ccc(F)cc1)c1ccc(F)cc1	none (no result: ROMK mod)
C=CCOc1ccc(Br)cc1CNC(C)(C)C	HMGR II inh 22 | ROMK hit retest inactive
CO/N=C\Cc1oc(=O)c(NC(=O)c2ccccc2)cc1C(=O)OC	none (no result: 14-3-3 Bad PPI)
COc1ccc(S(=O)(=O)Nc2ccc3c(c2)OCO3)cc1	none (no result: ROMK mod)
O=C(CCl)c1ccc2c(c1)CCN2C(=O)C1CC1	ROMK mod -2.84 | ROMK hit retest 0.0635
CCOC(=O)c1[nH]c2ccc(OC)cc2c1NC(=O)OC	none (no result: ROMK mod) | ROMK hit retest inconclusive
O=C(Cc1ccccc1)Nc1ccc(N2CCN(Cc3ccccc3F)CC2)cc1	none
CC(=O)c1sc2nsc(SCCN3CCCCC3)c2c1N	none (no result: HMGR II inh, ROMK mod) | ROMK hit retest 0.053
N#C/C(=C\c1ccccc1)C(=O)NC(=O)Oc1ccccc1	none
CCOc1ccc(N(CC(=O)NC2CCCC2)C(=O)CSc2nnc(COc3ccccc3)o2)cc1	none
